Source: PubChem
TWEAK-Fn14 inh – inhibitors of TWEAK-Fn14 signaling, primary screen, luciferase reporter cells, uHTS; TWEAK-stimulated Fn14 reporter cells, luciferase luminescence, 8 h; inhibition, % at 10 µM; 2% of 360,000 active; AID 1159606, 2016; in the data active means inhibition above about 50%
LMP1 NFkB inh – EBV LMP1-driven NF-kappaB luciferase reporter inhibitors, primary screen, cell-based, luminescence, single point; LMP1-induced NF-kappaB luciferase reporter cells; AID 504558, 2011; inhibition, % at 12.5 µM; 0.69% of 350,000 active; in the data active means inhibition above about 41%;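 further: 0% = neutral control wells and 100% = reference inhibitor control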
TROY NFkB inh – inhibitors of TROY-driven NF-kB signaling, primary screen, Q293 LMP1-TROYcd cells, NF-kB luciferase, uHTS; Q293 LMP1-TROYcd NF-kB luciferase reporter, 4 h; inhibition, % at 10 µM; 0.98% of 360,000 active; AID 1347056, 2019;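 active means compounds whose plate-normalised and pattern-corrected inhibition of the luciferase reporter signal at the single screening dose is 50% or more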
Shn3 inh set2 – reduction of Shn3 3'UTR firefly luciferase signal, primary screen, Schnurri-3 inhibitor project, cell-based, Clone20 osteoblasts, set 2 | Clone20 osteoblast Shn3 3'UTR firefly luciferase, 24 h | inhibition, % at 12.5 µM | 0.52% of 360,000 active | AID 588674, 2011;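 active means mean inhibition of at least 75% with every replicate also reaching 75%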;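 further: 0% = median of neutral control wells and 100% = pilot-screen positive control compound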
Peg3 prom inh – Peg3 promoter-driven luciferase inhibitors, primary screen, cell-based, HeLa, luciferase luminescence; AID 588405, 2011; HeLa PEG-Prom luciferase reporter, overnight; 1.7% of 360,000 active; inhibition, % at 20 µM;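 active means inhibition of at least 50% at 20 µM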
TRPM1 prom inh – inhibitors of MITF-dependent TRPM1 promoter reporter, primary screen, cell-based, SK-MEL-5, single point, luciferase; SK-MEL-5 TRPM1 promoter luciferase, 24 h; inhibition, % at 12.5 µM; 0.83% of 330,000 active; AID 488899, 2010;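 active means mean inhibition across replicates of 60% or more, whatever share of single replicates reaches that level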
The depositor's hits bear a star. The list is not random: actives were taken first. Their share in the collection is about 4.1%.

What do the screens show for `Nc1c(C(=O)Nc2ccccc2)nnn1-c1ccc2c(c1)OCCO2`?
TWEAK-Fn14 inh: 56*; LMP1 NFkB inh: 3; TROY NFkB inh: 32; Shn3 inh set2: 5; Peg3 prom inh: -166; TRPM1 prom inh: -25

How did Clc1ccc(Cc2nc(-c3ccncc3)no2)cc1 do in these assays?
TWEAK-Fn14 inh: -4; LMP1 NFkB inh: 11; TROY NFkB inh: 5; Shn3 inh set2: 0; Peg3 prom inh: -19; TRPM1 prom inh: -5

What do the screens show for `CCOc1cc(/C=C2\CN(C)C/C(=C\c3ccc(O)c(OCC)c3)C2=O)ccc1O`?
TWEAK-Fn14 inh: 104*; LMP1 NFkB inh: -109; TROY NFkB inh: 28; Shn3 inh set2: 96*; Peg3 prom inh: 103*; TRPM1 prom inh: 102*

What do the screens show for `C[C@@H]1CN([C@H](C)CO)C(=O)CCCn2nncc2CO[C@@H]1CN(C)C(=O)CCC(F)(F)F`?
TWEAK-Fn14 inh: 17; LMP1 NFkB inh: -9; TROY NFkB inh: -18; Shn3 inh set2: -1; Peg3 prom inh: 0

What do the screens show for `CC1CC(C)CN(c2ncnc3c2cnn3-c2ccc(Cl)cc2)C1` (stereo unspecified)?
TWEAK-Fn14 inh: 77*; LMP1 NFkB inh: -55; TROY NFkB inh: 78*; Shn3 inh set2: -14; Peg3 prom inh: -289; TRPM1 prom inh: -20

How did CCn1c(Oc2ccccc2F)nc2c1c(=O)n(C)c(=O)n2C do in these assays?
TWEAK-Fn14 inh: 73*; LMP1 NFkB inh: 14; TROY NFkB inh: 30; Shn3 inh set2: -6; Peg3 prom inh: -2; TRPM1 prom inh: -18

Results for C=CC[N+](C)(C)C/C(Cl)=C(\Cl)c1ccccc1 ?
TWEAK-Fn14 inh: 2; LMP1 NFkB inh: 49*; TROY NFkB inh: 19; Shn3 inh set2: 22; Peg3 prom inh: 4; TRPM1 prom inh: 1

How did Cc1ccc(-c2nc3ccccc3nc2-c2ccccc2)cc1 do in these assays?
TWEAK-Fn14 inh: 96*; LMP1 NFkB inh: 0; TROY NFkB inh: -1; Shn3 inh set2: 13; Peg3 prom inh: 2; TRPM1 prom inh: -9

Results for CC(=O)Nc1cccc(/C(C)=N/NS(=O)(=O)c2ccc(C)cc2)c1 ?
TWEAK-Fn14 inh: -6; LMP1 NFkB inh: 6; TROY NFkB inh: 1; Shn3 inh set2: -4; Peg3 prom inh: -8; TRPM1 prom inh: -9

How did COc1ccc(-c2nc(-c3ccc4c(c3)OCO4)[nH]c2-c2ccc(OC)cc2)cc1 do in these assays?
TWEAK-Fn14 inh: 56*; LMP1 NFkB inh: -47; TROY NFkB inh: 32; Shn3 inh set2: 64; Peg3 prom inh: 20; TRPM1 prom inh: 22

How did Cc1ccc(NC(=O)COC(=O)Cc2c[nH]c3ccccc23)cc1 do in these assays?
TWEAK-Fn14 inh: 14; LMP1 NFkB inh: 2; TROY NFkB inh: 5; Shn3 inh set2: 1; Peg3 prom inh: -2

Results for CC(C(Sc1ccccc1N)c1ccccc1)[N+](=O)[O-] (stereo unspecified) ?
TWEAK-Fn14 inh: -25; LMP1 NFkB inh: 5; TROY NFkB inh: 55*; Shn3 inh set2: 63; Peg3 prom inh: 49; TRPM1 prom inh: 71*

Results for Cc1ccc2nc(-c3ccccn3)oc2c1 ?
TWEAK-Fn14 inh: 53*; LMP1 NFkB inh: 18; TROY NFkB inh: -13; Shn3 inh set2: -20; Peg3 prom inh: -116; TRPM1 prom inh: -2

How did COc1ccc(CNC(=O)C(C)OC(=O)c2cccs2)cc1 (stereo unspecified) do in these assays?
TWEAK-Fn14 inh: 0; LMP1 NFkB inh: 4; TROY NFkB inh: 2; Shn3 inh set2: 19; Peg3 prom inh: -5; TRPM1 prom inh: 0

What do the screens show for `CCN(CC(=O)Nc1ccc2c(c1)OCCO2)S(=O)(=O)c1ccc(C)cc1`?
TWEAK-Fn14 inh: 11; LMP1 NFkB inh: -6; TROY NFkB inh: -9; Shn3 inh set2: 10; Peg3 prom inh: 0; TRPM1 prom inh: -4

How did CSc1cnc2c(=O)n(C)c(=O)[nH]c2n1 do in these assays?
TWEAK-Fn14 inh: 21; LMP1 NFkB inh: 6; TROY NFkB inh: -7; Shn3 inh set2: -13; Peg3 prom inh: -72; TRPM1 prom inh: 19

How did CC1(C)C(=O)OC(/C=C/c2cccc([N+](=O)[O-])c2)C(C)(C)C1=O (stereo unspecified) do in these assays?
TWEAK-Fn14 inh: 0; LMP1 NFkB inh: -9; TROY NFkB inh: -36; Shn3 inh set2: 8; Peg3 prom inh: -2; TRPM1 prom inh: 1

Results for Cc1ccc([C@H]2C[C@H](O)[C@@H](n3cc(C4CC4)nn3)CN2Cc2cccs2)cc1 ?
TWEAK-Fn14 inh: -6; LMP1 NFkB inh: -32; TROY NFkB inh: -58; Shn3 inh set2: -58; Peg3 prom inh: -119

How did CCCNc1nc(C)cc(-c2cc(-c3ccc(Cl)cc3)on2)n1 do in these assays?
TWEAK-Fn14 inh: -1; LMP1 NFkB inh: 0; TROY NFkB inh: -24; Shn3 inh set2: -2; Peg3 prom inh: -4; TRPM1 prom inh: -19

Results for COCCCNc1nc2cc(OC)c(OC)cc2c2nc(-c3ccccc3)nn12 ?
TWEAK-Fn14 inh: 13; LMP1 NFkB inh: 10; TROY NFkB inh: -8; Shn3 inh set2: -3; Peg3 prom inh: 54*; TRPM1 prom inh: -12

How did COc1ccc([C@H]2CC(=O)C=C(c3cccc(Cl)c3)C2)cc1OC do in these assays?
TWEAK-Fn14 inh: 2; LMP1 NFkB inh: 7; TROY NFkB inh: 9; Shn3 inh set2: 26; Peg3 prom inh: 15; TRPM1 prom inh: 0

How did CCCCCc1cc(=O)oc2c(C(CCN3CCCCC3)c3ccc4c(c3)OCO4)c(OC)cc(OC)c12 (stereo unspecified) do in these assays?
TWEAK-Fn14 inh: -21; LMP1 NFkB inh: -11; TROY NFkB inh: 12; Shn3 inh set2: -16; Peg3 prom inh: 96*; TRPM1 prom inh: 84*

How did N=C1S/C(=C\c2ccccc2)C(=O)N1c1ccc(F)cc1 do in these assays?
TWEAK-Fn14 inh: -24; LMP1 NFkB inh: 67*; TROY NFkB inh: -3; Shn3 inh set2: -25; Peg3 prom inh: 8; TRPM1 prom inh: -11

What do the screens show for `CCCOc1ccc(NC(=O)c2c(-c3ccccc3)noc2C)cc1`?
TWEAK-Fn14 inh: -8; LMP1 NFkB inh: 10; TROY NFkB inh: 1; Shn3 inh set2: -8; Peg3 prom inh: 9; TRPM1 prom inh: -4

Results for Cc1ccc(N2C(=O)NC(NS(=O)(=O)c3ccccc3)(C(F)(F)F)C2=O)cc1C (stereo unspecified) ?
TWEAK-Fn14 inh: -8; LMP1 NFkB inh: 1; TROY NFkB inh: -18; Shn3 inh set2: 1; Peg3 prom inh: 14; TRPM1 prom inh: 8

How did O=C(/C=C/c1ccc(O)cc1)c1ccc(O)cc1O do in these assays?
TWEAK-Fn14 inh: 59*; LMP1 NFkB inh: 4; TROY NFkB inh: -22; Shn3 inh set2: -70; Peg3 prom inh: -155; TRPM1 prom inh: -31
